The text below walks through data of PubChem BioAssay AID624330 (Southern Research Specialized Biocontainment Screening …, 2012).

In all, about 340,000 compounds went through this assay and about 2,100 (0.62%) were called active.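 Rule for the calls: active = first-screen hits whose inhibition reached a set limit at any dose in the follow-up dose series; inconclusive = inhibition above the set first-screen limit but never retested; inactive = the rest.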 Only a sample is shown. Entries with a potency or affinity are not part of this list.

In the experiment the target is Rac GTPase-activating protein 1 (Homo sapiens) (UniProt Q9H0H5). Description: blockers of MgcRacGAP-driven Rac1 GTP hydrolysis – biochemical, ADP Hunter fluorescence, primary and confirmatory, confirmation (AID 624330).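 Note: fluorescence reports GDP produced by GAP-driven GTP hydrolysis.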 Conditions: MgcRacGAP-stimulated Rac1 GTP hydrolysis, at 30 µM, hits give high values, GST-tagged Rac1 F28L mutant substrate.
Rac GTPase-activating protein 1 (Homo sapiens), sequence (Q9H0H5 whole entry, looked up): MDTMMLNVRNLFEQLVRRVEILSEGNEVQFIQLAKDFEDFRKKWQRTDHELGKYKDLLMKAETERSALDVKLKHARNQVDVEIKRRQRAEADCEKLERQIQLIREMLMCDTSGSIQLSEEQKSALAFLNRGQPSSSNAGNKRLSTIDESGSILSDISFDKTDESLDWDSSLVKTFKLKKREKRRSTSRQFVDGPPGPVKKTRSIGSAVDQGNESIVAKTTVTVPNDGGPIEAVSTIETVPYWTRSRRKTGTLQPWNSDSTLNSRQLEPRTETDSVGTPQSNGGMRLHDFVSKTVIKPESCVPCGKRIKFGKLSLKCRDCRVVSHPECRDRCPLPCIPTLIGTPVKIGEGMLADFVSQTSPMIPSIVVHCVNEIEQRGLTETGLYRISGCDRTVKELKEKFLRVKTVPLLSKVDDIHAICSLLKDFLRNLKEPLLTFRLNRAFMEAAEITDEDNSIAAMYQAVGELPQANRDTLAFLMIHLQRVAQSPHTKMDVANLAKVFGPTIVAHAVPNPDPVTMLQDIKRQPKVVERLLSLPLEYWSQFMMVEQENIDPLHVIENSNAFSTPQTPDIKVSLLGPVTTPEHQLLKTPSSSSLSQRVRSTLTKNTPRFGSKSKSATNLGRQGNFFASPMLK
Take `COc1ccc(CNC(=O)c2ccc(Cn3nc(C)c([N+](=O)[O-])c3C)o2)cc1`: the inhibition was 5.77% (inactive).
For `Cc1cc(C)c(SSc2nnnn2-c2ccccc2)c(C)c1`, the inhibition was 27.2% (inactive).
Take `CC1CN(C(=O)CCNC(=O)c2ccccc2Cl)CC(C)O1` (stereo not drawn): the inhibition was 4.76% (inactive).
To `COC(=O)[C@H](C(C)C)N(Cc1ccccc1)S(=O)(=O)CCN1CCN(c2ccccc2)CC1` belongs 3.71% (inactive).
To `Cc1c(Br)c([N+](=O)[O-])nn1CC(=O)Nc1nccs1` belongs -2.73% (inactive).
As to `COc1ccc(S(=O)(=O)NC(CC(=O)NC2CCCC2)c2ccco2)cc1` (stereo not drawn), the inhibition is 5.91% (inactive).
Take `O=C(C1CCN(S(=O)(=O)c2cccc3nsnc23)CC1)N1CCc2ccccc2C1`: the inhibition is -5.35% (inactive).
Turning to `Cn1c(-c2ccc(F)cc2)cnc1NCc1ccccc1`, the inhibition is 25.3% (inactive).
In the case of `Cn1c(-c2ccc(F)cc2)cnc1NCc1ccc(C#N)cc1` it was 24.6% (inactive); in that of `O=C(c1ccccc1)c1ccccc1N1C(=O)C=CC1=O`, 17.1% (inactive).
With `COc1ccc(N2C(=O)C3CC(C)=C(C)CC3C2=O)c(OC)c1` (stereo not drawn), the inhibition was 0.34% (inactive).
In the case of `O=C1C=CC(=O)N1c1ccccn1` it was 7.4% (inactive); in that of `COc1cc(N2C(=O)C=CC2=O)c(OC)cc1Cl`, -11.4% (inactive); in that of `CCCc1cc(=O)[nH]c(SCC(=O)Nc2ccc(C)c(S(=O)(=O)N3CCCCC3)c2)n1`, 6.98% (inactive).
Consider `COc1cccc(OC)c1C(=O)N1CCN(c2ccccn2)CC1`, for which the inhibition was 6.84% (inactive).
With `COC(=O)c1c(NC(=O)c2cccnc2)sc(C(=O)N(C)C)c1C`, the inhibition is 4.99% (inactive).
To `COc1ccc(-c2cc3cc(OC)c(OC)cc3c(C)n2)cc1C` belongs 6.32% (inactive); to `COc1ccc(-c2cc3cc(OC)c(OC)cc3c(C)n2)cc1`, 6.65% (inactive); to `COc1ccccc1-c1c(-c2ccc(O)cc2O)n[nH]c1C(F)(F)F`, 13.8% (inactive).
In the case of `COc1ccc(-c2cc(-c3ccc(OC)c(OC)c3)n[nH]2)c(O)c1` it was 8.89% (inactive); in that of `COc1ccc(-c2cncnc2-c2ccc(OC)cc2O)cc1`, 2.33% (inactive).
For the compound `COc1ccc(-c2cc(-c3ccccc3O)[nH]n2)cc1OC`, the inhibition was 13.3% (inactive).
In the case of `COc1ccc(-c2c(-c3ccc(O)cc3O)n[nH]c2C(F)(F)F)cc1` it was 9.47% (inactive); in that of `COc1ccc(-c2nc(N)ncc2-c2ccccc2OC)c(O)c1`, 5.57% (inactive); in that of `COc1ccc(CNC(=O)C2CCCN(c3nn4c(=O)cc(C)nc4s3)C2)cc1` (stereo not drawn), 12.2% (inactive).
With `CC1C2Cn3c(nc4ccccc43)C1N(C(C)C)O2` (stereo not drawn), the inhibition was 10.4% (inactive).
Take `Nc1ccc(C(=O)O)cc1S(=O)(=O)O`: the inhibition is 14.3% (inactive).
Turning to `CCOC(=O)c1cnc2c(Cl)c(Cl)ccc2c1NCCN1CCOCC1`, the inhibition is 8.14% (inactive).
Take `O=C(NC(=S)Nc1ccccc1Br)C1CCCCC1`: the inhibition is 13% (inactive).
As for `CCCN(CC(=O)Nc1ccccc1C)C(=O)C1CCN(S(=O)(=O)c2ccc3c(c2)OCCO3)CC1`, the inhibition was 4.31% (inactive).
For the compound `O=C(CCc1ccccc1)n1nc(-c2ccccc2)nc1NCc1ccco1`, the inhibition is 7.46% (inactive).
For the compound `COc1ccc(-c2nc(CCl)cs2)cc1OC`, the inhibition is 1.88% (inactive).
For `COc1ccc(-c2nc(C(=O)O)cs2)cc1OC`, the inhibition is -2.83% (inactive).
Regarding `CCOc1ccc(-c2cc(C(=O)OC)[nH]n2)cc1`, the inhibition was 0.73% (inactive).
Turning to `CN(C)S(=O)(=O)c1ccc(C(=O)Nc2cccc(S(=O)(=O)NC3=NCCC3)c2)cc1`, the inhibition was 3.74% (inactive).
On to `O=[N+]([O-])c1ccc(N2CCN(c3cccc(Cl)c3)CC2)cn1`, for which the inhibition is 8.34% (inactive).
Take `Cn1c(-c2ccccc2)c(C(=O)CCl)c2ccccc21`: the inhibition is -6.3% (inactive).
With `Cn1c(-c2ccccc2)c(C(=O)CC#N)c2ccccc21`, the inhibition is 5.99% (inactive).
For `COc1ccc(-c2cc(C(=O)Nc3ccc(S(N)(=O)=O)cc3)c3ccccc3n2)cc1OC`, the inhibition is -3.78% (inactive).
To `COc1cc(-c2cc(C(=O)O)c3cc4ccccc4cc3n2)cc(OC)c1OC` belongs 11.4% (inactive); to `CCOc1ccc2nc(-c3ccc(OC)c(OC)c3)cc(C(=O)O)c2c1`, 11.1% (inactive).
Regarding `COc1ccc(-c2cc(C(=O)Nc3ccc(C(N)=O)cc3)c3ccccc3n2)cc1OC`, the inhibition was 12.9% (inactive).
`O=C(Nc1ccc(NC(=O)C2CC2)cn1)c1ccccc1`: the inhibition is 9.99% (inactive).
In the case of `COc1ccccc1-c1noc(-c2ccccc2C(=O)NCc2ccco2)n1` it was 4.73% (inactive).
To `Cc1ccc(C)n1CCN1CCN(S(=O)(=O)c2ccc(F)cc2F)CC1` belongs 4.22% (inactive).
As to `S=c1[nH]nc(-c2ccco2)n1/N=C/c1ccccc1Cl`, the inhibition is 14.4% (inactive).
As for `S=c1[nH]nc(-c2ccco2)n1/N=C/c1c(Cl)cccc1Cl`, the inhibition was 8.7% (inactive).
As for `S=c1[nH]nc(-c2ccco2)n1/N=C/c1cccc(Cl)c1`, the inhibition is 12% (inactive).
Turning to `S=c1[nH]nc(-c2ccco2)n1/N=C/c1ccc(Cl)c(Cl)c1`, the inhibition was 7.47% (inactive).
To `COc1cccc(NC(=O)CN(C)C(=O)CSc2nc3ccccc3s2)c1` belongs -3.45% (inactive); to `CCOc1ccc(N2C(=O)CC(NCCc3ccc(S(N)(=O)=O)cc3)C2=O)cc1` (stereo not drawn), 9.91% (inactive); to `O=C(O)[C@H]1CCCC[C@H]1C(=O)Nc1ccc(S(=O)(=O)N2CCCCC2)cc1`, 6.35% (inactive).
Take `CCOc1ccc(/C=N/NC(=O)c2ccc(Cn3cc(Br)cn3)o2)cc1`: the inhibition was -8.44% (inactive).
To `CC(=O)C(=Nc1ccc(Cl)cc1Cl)NNc1cccc(Cl)c1` belongs 22.6% (inactive); to `CCC(=O)c1ccccc1OCCCN1CCC(Cc2ccccc2)CC1`, 16.5% (inactive); to `Clc1cccc(OCCCN2CCCC2)c1Cl`, 19% (inactive).
In the case of `CC1CC(C)CN(CCOc2cccc(Cl)c2Cl)C1` (stereo not drawn) it was 18.8% (inactive); in that of `c1ccc(Oc2cccc(OCCCCN3CCCC3)c2)cc1`, 18.1% (inactive).
In the case of `CC1CN(CCOc2cccc(Oc3ccccc3)c2)CC(C)O1` (stereo not drawn) it was 19.8% (inactive).
For the compound `CCN1CCN(Cc2ccc(OCc3ccccc3)c(OC)c2)CC1`, the inhibition was 14.4% (inactive).
To `CCOc1ccccc1OCCN1CCC(Cc2ccccc2)CC1` belongs 11.1% (inactive); to `COC(=O)c1ccccc1OCCN1CCCCCC1`, 24.5% (inactive).
As for `CCc1ccc(/C([O-])=C(/C(=S)NCCN2CCOCC2)[n+]2ccccc2)cc1`, the inhibition was -2.62% (inactive).

As usually defined, the inhibition is the drop in the measured response relative to a control, in per cent.
